Structures are written as SMILES. Hit rate of the full screen: of about 130,000 compounds, about 1,200 (0.92%) were called active.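 The calls were made as follows: active = inhibition above the mean plus 3 SD, with well images judged a real hit on visual review (cut at about 60% in these data, passing the limit was not always enough); inconclusive = inhibition over the cutoff but images rejected on review; inactive = inhibition not above the cutoff.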 The full list was thinned out, with actives kept by preference.

As a reminder, the inhibition is the relative decrease from the control value, in per cent.

The test in a line: insulin gene promoter suppression in islet cells – imaging, TRM-6 cells (human fetal islet line), eGFP reporter, cell count, primary screen (AID 1273;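 as to normalized cell count: cells exposed to compound for 48 h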). The conditions noted are these: at 2 µM, reporter expression induced with tamoxifen; inhibition: stronger effect = higher value; normalized cell count: measured here: cell count, toxicity.
For `Cc1ccc2nc(Nc3ncc4c(n3)CC(C)(C)CC4=O)nc(C)c2c1`, the inhibition was -25% (inactive) and the normalized cell count was 96.8%.
For `COC(=O)C1=C(C)N(c2ccc(Br)cc2)C(=O)/C1=C\c1ccco1`, the inhibition was 25.6% (inactive) and the normalized cell count worked out at 98.3%.
For `O=C(CSc1nnc(-c2cccs2)n1Cc1ccco1)c1ccc2c(c1)OCO2` the same measures were 17.6% (inactive) and 96.9%.
`COC(=O)NNC1=CC(=O)CC(C)(C)C1`: the inhibition is -26.7% (inactive) and the normalized cell count came out at 74.6%.
`CC(C(=O)NC1CCCC1)N(c1ccc(Oc2ccccc2)cc1)S(C)(=O)=O` (stereo unspecified): the inhibition is -15.8% (inactive) and the normalized cell count stood at 67.6%.
Turning to `Nc1ccc(-c2nnc(-c3ccc(-c4ccccc4)cc3)o2)cc1`, the inhibition is 46.7% (inactive) and the normalized cell count came out at 46.6%.
In the same order, the values of `Cc1c(Br)ccc(NC(=O)COc2ccccc2C(N)=O)c1C` are -5.26% (inactive) and 50.7%.
For `CC(=O)c1cc(C#N)c(SCC(=O)C(C)(C)C)nc1C` the same measures were 65.4% (active) and 142%.
Regarding `N/C(=N\OC(=O)COc1ccc([N+](=O)[O-])cc1)c1ccc(Br)cc1`, the inhibition was -81.2% (inactive) and the normalized cell count came out at 113%.
In the same order, the values of `Cc1cccc(NC(=O)CN2C(=O)c3ccccc3C2=O)c1C` are -28.6% (inactive) and 79%.
In the same order, the values of `Cc1nc2scc(-c3cccs3)c2c(=O)n1N` are 9.8% (inactive) and 105%.
As to `COc1ccccc1C1=Nc2cccc3cccc(c23)N1`, the inhibition is -6.67% (inactive) and the normalized cell count worked out at 113%.
In the same order, the values of `COCCCNC(=S)NNC(=O)C(O)(c1ccccc1)c1ccccc1` are -89.5% (inactive) and 100%.
In the same order, the values of `COCCNC(=O)NC(=O)COC(=O)C1(c2ccc(Cl)cc2)CC1` are 38.9% (inactive) and 75.1%.
With `CCOC(=O)c1nnn(-c2nonc2-n2cccc2)c1CN1CCC(C(=O)OCC)CC1`, the inhibition was 13.9% (inactive) and the normalized cell count stood at 99.3%.
In the same order, the values of `CC1CCN(CCC(=O)Nc2ccccc2)CC1` are 78.6% (active) and 39.9%.
Turning to `Clc1ccc(-c2csc(-c3ccncc3)n2)cc1`, the inhibition is -16.7% (inactive) and the normalized cell count worked out at 49.8%.
For `CC(Oc1ccc(Cl)cc1)C(=O)OCC(=O)Nc1ncc(Cl)cc1Cl` (stereo unspecified) the same measures were 20% (inactive) and 100%.
In the case of `COc1ccc(Cn2nnc3c(=O)[nH]c(C4CCN(C(=O)c5ccccc5Cl)CC4)nc32)cc1`, the inhibition is 72.7% (active) and the normalized cell count was determined as 34.3%.
Turning to `NC(=S)N/N=C/c1ccc([N+](=O)[O-])cc1`, the inhibition was -36.4% (inactive) and the normalized cell count came to 109%.
In the same order, the values of `CN(CC(=O)NCCc1ccccn1)S(=O)(=O)c1ccc(Cl)cc1` are -33.3% (inactive) and 83.8%.
With `CCCCn1c(CN2CCN(CCO)CC2)nc2ccccc21`, the inhibition was -68.6% (inactive) and the normalized cell count came to 100%.
With `Cn1nnnc1SCC(=O)N1CCN(C(c2ccccc2)c2ccccc2)CC1`, the inhibition was -18.9% (inactive) and the normalized cell count amounted to 68.2%.
In the same order, the values of `CCc1ccc(NC(=O)c2ccc(Cn3cc([N+](=O)[O-])cn3)cc2)cc1` are 6.25% (inactive) and 63.8%.
As for `CN(C)/C=C(/C(=O)c1ccccc1)S(=O)(=O)c1ccc(Cl)cc1`, the inhibition is -23.8% (inactive) and the normalized cell count was 70.5%.
For the compound `CCCNCc1cc(OCC)c(OCC(=O)Nc2ccccc2)cc1Br`, the inhibition was 0% (inactive) and the normalized cell count amounted to 99%.
For `CNS(=O)(=O)c1ccc(NC(=O)C2CC(=O)N(c3ccc(Cl)cc3)C2)cc1` (stereo unspecified) the same measures were 63.6% (inactive) and 32.9%.
For `S=C(NCc1cccnc1)Nc1ccc(Cl)cc1Cl` the same measures were -31.6% (inactive) and 122%.
In the same order, the values of `O=c1c([N+](=O)[O-])cccn1Cc1ccc(F)cc1Cl` are 73.3% (active) and 83.1%.
Consider `O=c1[nH]c(CN2CCOCC2)nc2scc(-c3ccccc3)c12`, for which the inhibition is 25% (inactive) and the normalized cell count is 148%.
For `COc1ccc(N2CCN(c3ccc([N+](=O)[O-])cc3Cl)CC2)cc1` the same measures were 7.69% (inactive) and 106%.
With `NC(=O)Cc1nc2scc(-c3ccc(Cl)cc3)c2c(=O)[nH]1`, the inhibition was 5.88% (inactive) and the normalized cell count turned out to be 114%.
`N/C(=N\OC(=O)Cc1ccccc1[N+](=O)[O-])c1ccc(Br)cc1`: the inhibition was 7.69% (inactive) and the normalized cell count turned out to be 129%.
In the same order, the values of `CC(NC(=S)NC1CCCCC1)C(c1ccccc1)N1CCOCC1` (stereo unspecified) are -38.9% (inactive) and 111%.
As for `COC(=O)c1nc(NC(=O)c2ccc(F)cc2)n[nH]1`, the inhibition is 28.6% (inactive) and the normalized cell count was 129%.
In the same order, the values of `CCOc1ccc(C(C)=O)cc1COC(=O)c1cnc(Cl)c(Cl)c1` are 83.3% (active) and 144%.
In the same order, the values of `CCSc1ccccc1C(=O)Nc1ccc2c(c1)OCO2` are -63.2% (inactive) and 84.3%.
For `Cc1nnsc1C(=O)Nc1cccc(Cl)c1C`, the inhibition was 50% (inactive) and the normalized cell count was 71.6%.
As for `Cc1cccc(N2CC(C)Cn3c2nc2c3c(=O)n(CC(=O)OCc3ccccc3)c(=O)n2C)c1` (stereo unspecified), the inhibition is 87.5% (active) and the normalized cell count amounted to 63.7%.
In the same order, the values of `CS(=O)(=O)N1CCc2cc(C(=O)Nc3ccccc3)ccc21` are 43.6% (inactive) and 103%.
Consider `Cc1cc2nnc(SCC(=O)N3CCN(c4ccccc4)CC3)n2c(N)n1`, for which the inhibition was 74.3% (active) and the normalized cell count was found to be 82.1%.
For `COc1cc(NC(=O)COC(=O)c2cnc(C)cn2)c(C)cc1[N+](=O)[O-]` the same measures were 27.3% (inactive) and 90.4%.
Take `Cc1ccccc1NC(=O)Cc1nnc(SCC(=O)N2CCN(c3ccccc3)CC2)n1C`: the inhibition is 18.2% (inactive) and the normalized cell count amounted to 112%.
In the same order, the values of `Cc1ccc(S(=O)(=O)Cc2cc(-c3ccc(Cl)cc3)no2)cc1` are 25% (inactive) and 128%.
In the same order, the values of `O=C(CSc1nnnn1C1CCCC1)Nc1ccc2c(c1)OCCO2` are 73.3% (active) and 70.4%.
Regarding `CN1CCN(C(=O)CCc2ncc(C(F)(F)F)cc2Cl)CC1`, the inhibition was 9.09% (inactive) and the normalized cell count came to 150%.
In the same order, the values of `CN(C)/C=C(/C(=O)c1ccc(F)cc1)S(=O)(=O)c1ccc(F)cc1` are 50% (inactive) and 124%.
In the same order, the values of `COc1ccccc1NC(=O)CC(NCCN(C)C)C(=O)O` (stereo unspecified) are 72.4% (active) and 43%.
Take `O=C(CSc1nc2ccccc2[nH]1)c1cccs1`: the inhibition is 42.9% (inactive) and the normalized cell count worked out at 105%.
In the same order, the values of `Cc1ccc(O)c(CCc2ccccc2)n1` are 91.9% (active) and 94.3%.
For `Cc1cccc(C)c1NC(=S)N(Cc1cccnc1)Cc1ccccc1Cl` the same measures were -60% (inactive) and 73.3%.
In the same order, the values of `Cc1nn(-c2ccccc2)c(C)c1/C=C/C(=O)OC(C)C(N)=O` (stereo unspecified) are 68.8% (active) and 181%.
With `Cc1ccc(SCC(=O)Nc2ccc3c(c2)OCCO3)cc1`, the inhibition was 20.6% (inactive) and the normalized cell count was determined as 137%.

(Values after PubChem BioAssay AID1273 (Columbia University Molecular Screening Center, 2008).)
